Screening results deposited in PubChem BioAssay by Center for Chemical Genomics, University of Michigan.
The sample as a whole holds a higher share of hits than the screen did.
Dicer inh: blocks human Dicer maturation of pre-miR-21 | Q9UPY3 | cat-ELCCA pre-miR-21 Dicer processing, chemiluminescence; hits give high values | z-score at 25 µM | AID 1347074 | 47,000 compounds, 6% hits; in the data active = z-score above about 3, passing the limit was not always enough;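 note: plate controls were vehicle for no effect and no enzyme for full effect; higher signal means more uncleaved substrate so more Dicer inhibition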
Starred values were filed as active, the others as inactive; ! = not confirmed by another sample.

SMILES	Dicer inh
COC(=O)C1=C(C)NC2=C(C(=O)CC(c3ccccc3)C2)C1c1ccc(Br)cc1 (stereo not given)	1.3
O=S(=O)(Nc1nc2ccccc2nc1NCc1ccccc1)c1ccc(Cl)cc1	6*
COC(=O)C1=C(C)NC2=C(C(=O)CCC2)C1c1sc2ccccc2c1C (stereo not given)	-3.4
COc1ccccc1Nc1nc(C)cs1	-0.15
O=C(c1cccc2ccccc12)N1CCc2[nH]c3ccc(F)cc3c2C1	-0.03
Cc1cccc2nc(CSc3nncn3-c3ccccc3)cn12	-0.94
O=C1OC(c2ccccc2)=N/C1=C\c1ccc(/C=C2\N=C(c3ccccc3)OC2=O)cc1	-0.88
O=S(=O)(c1ccccc1)n1ccc(-c2cnc3cc(Cl)c(Cl)cc3n2)c1	0.74
Cc1c(Cc2ccccc2)c(=O)oc2cc(OS(C)(=O)=O)ccc12	-0.99
COc1ccc(C2CC(c3cc(Cl)ccc3O)=NN2)cc1OC (stereo not given)	4.4*
Cc1ccccc1-n1cc(C#N)c(=O)[nH]c1=O	0.27
CCOC(=O)C(C(=O)OCC)c1ccc2cccc(O)c2n1	-0.59
CS(=O)(=O)N1N=C(c2ccco2)CC1c1cn(-c2ccccc2)nc1-c1cccs1 (stereo not given)	-0.92
CN(C)/C=C/C=c1/c(=O)c2cccc3cccc1c32	3.7*
O=C(CSc1nc2ccccc2c(=O)n1Cc1ccco1)c1ccccc1	-1.3
CCCCc1cc(C)c2nc(-c3ccc(OC)c(OC)c3)cc(C(=O)O)c2c1	-6.4
COc1ccc(N2CC3CCc4ccccc4C3=N2)cc1 (stereo not given)	-0.95
N#C/C(=C\c1c(O)ccc2ccccc12)C(N)=O	1.3
CCOC(=O)CSc1nc(-c2ccccc2)cn1-c1ccc(OC)cc1OC	-0.6
Cc1ccc(S(=O)(=O)N(C(=O)c2ccncc2)c2ccc3oc(=O)sc3c2)c(C)c1	7.7*
O=C1C(=O)N(Cc2cccnc2)C(c2cccnc2)/C1=C(\O)c1ccc(Cl)cc1 (stereo not given)	-0.03
S=C(N/N=C/c1ccccc1)Nc1ccccc1	13
FC(F)(F)c1ccccc1NC(=S)NNc1ccc(-c2csnn2)cc1	1.7
c1ccc(CN2CCN(C3CCCC3)CC2)cc1	-0.01
CCOC(=O)c1sc(=S)n(-c2ccc(OC)cc2)c1C	4.2*
SMILES	Dicer inh
CN(CCc1ccccn1)Cc1ccccn1	-1
Cc1c(Cl)cccc1-n1ncnc1-c1ccc2c(c1)OCO2	1.2
Cc1onc(-c2c(F)cccc2Cl)c1C(=O)Nc1nc(-c2ccc(F)c(F)c2)cs1	0.73
Clc1ccc(CN2CCN(C3CCCCC3)CC2)cc1	-2.5
O=C(OCCS(=O)(=O)c1ccccn1)c1ccccc1	-1.1
CC(C)(C)Nc1c([N+](=O)[O-])c(=O)sc2ccccc12	-0.95
O=S(=O)(Nc1cc(C(F)(F)F)cc(C(F)(F)F)c1)c1ccc(Cl)s1	-1.4
NC(=O)c1cc[n+](CC2=C(C(=O)O)N3C(=O)[C@@H](NC(=O)[C@@H](c4ccccc4)S(=O)(=O)[O-])[C@H]3SC2)cc1	3.7*!
CC(C)Cc1nnc(NC(=O)C2c3ccccc3Oc3ccccc32)s1	0.72
COc1ccc(O)c(C2=NN3C(C2)c2ccccc2OC3c2ccccc2F)c1 (stereo not given)	6.9*
Cc1csc(SCCCCCCC(=O)O)n1	-0.37
COC(=O)c1scc(S(=O)(=O)Cc2cccs2)c1N/N=C(\C#N)S(=O)(=O)c1ccc(Cl)cc1	5.6*
COC(=O)CSc1cc(C(F)(F)F)c(C(=O)Nc2ccc(Cl)cc2)cn1	-2.1
CSc1ccc(/C=N/Nc2ccc(Cl)cc2Cl)s1	5.2
C=CCN1C(=O)C2(/C(=C(/O)c3ccc(OCC)cc3)C(=O)C(=O)N2CCOC)c2ccccc21 (stereo not given)	2.4
Cc1ccccc1Cn1c(SC(C)C(=O)O)nc2c1c(=O)n(C)c(=O)n2C (stereo not given)	0.7
CCOc1ccc2c(c1)CN(Cc1ccc(Cl)cc1)CO2	1.1
COC(=O)C1=CN2c3ccccc3SC2(C(=O)OC)C(C(=O)OC)=C1C(=O)OC (stereo not given)	2.8
CSc1nnc(SC2=CC(=O)CC(c3ccccc3)C2)s1 (stereo not given)	2.4
Cc1ccc2oc(-c3ccc(Cl)c(N)c3)nc2c1	0.94
Nc1ccc(-c2nc3ccccc3n2CCOc2ccccc2)cc1	4.3*
Cc1[nH]nc2c1C(c1ccccc1)C(C#N)=C(N)O2 (stereo not given)	-1.2
CCCCCCCSc1nc2c(c(=O)[nH]c(=O)n2C)n1C	0.75
O=C(Cc1ccccc1Cl)N/N=C(/C(=O)O)c1ccccc1	-1.6
Cc1ccc(-c2nnc3c4cnn(-c5ccccc5)c4ncn23)cc1	0.47
SMILES	Dicer inh
CCOc1nc(C)ccc1-c1noc(-c2ccc(OC)c(OC)c2)n1	0.4
C=CCN(C(=O)c1ccc(Cl)cc1)c1ccccc1C(=O)NCC(=O)OCC	-0.45
Cc1ccc(C(=O)/C=C/Sc2nc3cc(Cl)ccc3s2)cc1	0.77
Cc1cccc(N2C(=O)CC(n3ccnc3)C2=O)c1C (stereo not given)	3.5*
CC(C)(C)C(=O)/C(C#N)=C/c1c(Cl)cccc1Cl	-0.78
CCc1cccc(CC)c1NC(=O)C(Cl)Cl	-0.22
S=C(NNC(=S)NC1CC2CCC1C2)NC1CC2CCC1C2 (stereo not given)	1.9
O=C1SC(Nc2ccc(F)cc2)C(=O)N1c1ccccc1 (stereo not given)	1.9
O=C(NC(=O)N1CCCCC1)c1csnn1	-0.86
O=c1oc(-c2cccc(Cl)c2)nc2ccccc12	0.1
CC(C)c1nn2c(=O)c(NC(=O)c3ccc(Cl)cc3)cnc2s1	-0.2
C=CCSc1nnc2[nH]c(=O)cc(N)n12	5.2*
CCn1c2c(c(=O)[nH]c1=O)C(c1cccc3ccccc13)C1=C(N2)c2ccccc2C1=O (stereo not given)	3.4*
Cn1c(-c2ccc(Cl)cc2)cnc1NCc1ccc(F)cc1	2.6
CCOC(=O)C1=C(C)NC2=C(C(=O)CC(C)(C)C2)C1c1ccccc1OC(C)C (stereo not given)	-0.79
O=C(O)CCSC1=CCS(=O)(=O)c2ccc(Cl)cc21	1.9
CC1SC(c2cccnc2)N(c2ccc(F)cc2F)C1=O (stereo not given)	2.9
O=C(O)CCCC(=O)Nc1ccc(Br)cn1	-0.19
c1ccc(-c2cc(N3CCOCC3)nn2-c2ccccc2)cc1	-1.7
c1ccc2oc(-c3ccc(-c4nc5ccccc5o4)cc3)nc2c1	2
CCOCCOC(=O)C1=C(C)NC2=C(C(=O)CC(c3ccccc3)C2)C1c1cccc2ccccc12 (stereo not given)	5.2*
CCOC(=O)NC(=S)N1CCCC1	0.5
CCN(CC)c1ccc(C2CC(=O)C3=C(C2)Nc2ccccc2NC3c2ccco2)cc1 (stereo not given)	8.2*
CN(C)c1ccc(CNc2nc3ccccc3n2CCN2CCCCC2)cc1	2.2
CCOC(=O)c1c(NC(=O)CCC(=O)O)sc2c1CCCC2	2.2
SMILES	Dicer inh
C=CCOC(=O)COc1ccc2c(c1)oc(=O)c1ccccc12	0.38
FC(F)(F)c1ccc2nsnc2c1	2.8
CCOC(=O)c1c(NC(C)=O)sc2c1CCCC2O (stereo not given)	0.39
Cc1ccc(C)c(COc2ccc(C)nc2[N+](=O)[O-])c1	0.37
Cc1c(C)n(C(=O)CSc2ccccn2)c2ccccc12	0.06
COc1cc(/C=N/NC(=S)N/N=C/c2ccc(O)c(OC)c2)ccc1O	3.9*
CCCOC(=O)C1=C(C)NC2=C(C(=O)CC(c3ccc(OC)cc3)C2)C1c1ccc(O)c(OCC)c1 (stereo not given)	0.67
COc1ccc2c3c(cccc13)C(=O)CC2	4.2*
CCSCCOC(=O)C1=C(C)NC2=C(C(=O)CC(c3ccccc3)C2)C1c1ccc(F)cc1 (stereo not given)	-0.88
O=C(O)COCC(=O)Nc1ccc(N2CCOCC2)nc1N1CCOCC1	-0.99
Cn1cc2c(n1)-c1cc(Cl)ccc1SC2	-0.9
CSc1cccc(NC(=S)NNC(=O)CC#N)c1	1.5
